Data reported in PubChem BioAssay (NCATS).
Results filed as inconclusive are left out. Activity calls are given as the source filed them. Unless noted, the call rests on the fitted dose curve; in most records, active means well fitted curve in the direction sought with a large enough effect; inconclusive means small, poorly fitted or top-dose-only effect, or another doubt; inactive means no such curve, though single readings can be large; an effect the other way counts as inactive or inconclusive.

What was measured:
[1] = qHTS profiling of the MIPE4 collection as inhibitors of Plasmodium falciparum (HB3) proliferation (AID 743347; call rule not given here); settings: P. falciparum HB3 in erythrocytes, SYBR Green DNA, 72 h; at 28.5 µM (top of the series)
Summary of the method: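 Erythrocytes infected with P. falciparum (0.3% parasitemia, 2.5% hematocrit) incubated with compounds 72 h at 37 C, 5% CO2. Lysis with saponin/Triton buffer containing SYBR Green I, overnight at room temperature in the dark; DNA fluorescence (485/535 nm) normalised to 0.29 uM artemisinin and DMSO.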

[2] = qHTS assay for measurement of the activity of small molecule inhibitors on Zika virus induced Caspase-3 activity in human iPSC derived neural progenitor cells (hNPCs) (AID 1224857); further: nearly all actives have a fitted effect of over 65% in size
Summary of the method: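 Zika virus (2 FFU/cell) infection of human iPSC-derived NPCs, 6 h, following 1 h compound preincubation. Read-out: Caspase-Glo 3/7 luminescence.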

[3] = qHTS assay for measurement of the activity of small molecule inhibitors on Zika virus induced Caspase-3 activity in human astrocytoma cells (AID 1224859)
Summary of the method: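 Caspase activation in ZIKV-infected SNB-19 cells (2 FFU/cell, 6 h) measured by Caspase-Glo 3/7 luminescence after 30 min RT; compound pre-incubated 1 h; normalised to uninfected and infected controls.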

[4] = qHTS assay to identify small molecule inhibitors of chordoma cells - UCH-2 (AID 1259356)
[5] = P-glycoprotein substrates identified in KB-8-5-11 adenocarcinoma cell line, qHTS therapeutic library screen (AID 1346987); further: nearly all actives have a fitted effect of over 65% in size; further: potency means the concentration at half of the fitted maximal effect
Summary of the method: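 KB-8-5-11, a colchicine-selected P-gp-overexpressing KB-3-1 subline, was grown without colchicine for the assay. Cells were seeded at 500 cells/well, dosed in concentration-response and incubated 72 h at 37 degree C, 5% CO2. Viability was read by CellTiter-Glo luminescence.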

[6] = qHTS assay to identify small molecule inhibitors of chordoma cells - UCH-1 (AID 1259355); further: nearly all actives have a fitted effect of over 55% in size
Summary of the method: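 Seed 800 cells per well; incubate overnight at 37 C, 5% CO2. Add test compounds (15 concentrations), then the auranofin–topoisomerase-agent combination. Incubate 48hr, add CellTiter-Glo, wait 30min, read luminescence.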

[7] = Identifying Small Molecule Inhibitors of Pancreatic Cancer Stem Cells (A2780, Spheroid) (AID 1259357); settings: A2780 spheroid viability;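 further: potency means the concentration at half of the fitted maximal effect; compound exposure lasted 48 h before the ATP luminescence read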
Summary of the method: (§1)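 Cytotoxicity read by CellTiter-Glo luminescence after 48 h compound exposure at 37C; percent activity scaled between DMSO-treated cells and cell-free wells. Spheroid formats used cells pre-formed 14 days in stem cell media on hydrogel.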

[8] = Identifying Small Molecule Inhibitors of Pancreatic Cancer Stem Cells (A278, Adherent) (AID 1259361); further: nearly all actives have a fitted effect of over 35% in size
Summary of the method: as §1

[9] = Identifying Small Molecule Inhibitors of Pancreatic Cancer Stem Cells (Panc1, Adherent) (AID 1259362);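 further: compound exposure lasted 48 h before the viability read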
Description: Progenitor-like cancer cells, often referred to as cancer stem cells (CSC), are believed to be the drivers of therapeutic resistance and rapid recurrence. CSCs are postulated to reside in specific niches characterized by low oxygen tension, limited nutrient supply, and high redox load. Selectively targeting CSC, alone or in combination with cytotoxic agents, as a means to produce durable remissions is an appealing concept. Modeling these cells in in vitro setting is an important step in finding new therapies and/or targets. Multiple reports highlight that forcing cells in culture into 3-dimensionaly architectures (spheroids) re-establishes key progenitor-like transcriptional signatures. Pancreatic cancer is among the diseases with the most dismal outlook which is driven, largely, by recurance following front-line therapies. […]
Multicellular tumor spheroids from Panc1, MiaPaCa-2, and the primary low-passage tissue culture line SB.06 were seeded in stem cell media (SCM) in nonadherent 6-well plates coated with hydrogel (Corning Life Sciences, Chelmsford, Mass) and pancreatic spheres generated for 14 days before screening. […] Plates were incubated at room temperature for 10 minutes prior to reading the luminescence on the Viewlux (PerkinElmer). […]

CN1C[C@H](C(=O)N[C@]2(C)O[C@@]3(O)[C@@H]4CCCN4C(=O)[C@H](Cc4ccccc4)N3C2=O)C[C@@H]2c3cccc4[nH]cc(c34)C[C@H]21
inactive: outcome [2] | outcome [3] | Potency [4] | Potency [5]
5.6%: growth, % of control [1]

CC(C)[N+](C)(CCOC(=O)C1c2ccccc2Oc2ccccc21)C(C)C
inactive: outcome [2] | outcome [3] | Potency [6] | Potency [4] | Potency [5]

Fc1ccc(C(c2ccc(F)cc2)N2CCN(C/C=C/c3ccccc3)CC2)cc1
inactive: outcome [2] | Potency [6]

C[N+](C)(C)CCCCCCCCCC[N+](C)(C)C
inactive: outcome [2] | Potency [6] | Potency [4]

CCCN(CCC)C(=O)C(CCC(=O)O)NC(=O)c1ccccc1 (stereo unspecified)
inactive: outcome [2] | outcome [3] | Potency [6] | Potency [4] | Potency [5]

Cc1nnc(SCC2=C(C(=O)O)N3C(=O)[C@@H](NC(=O)Cn4cnnn4)[C@H]3SC2)s1
inactive: outcome [2] | outcome [3] | Potency [6] | Potency [4] | Potency [5]

CN1C(=O)CC[C@H]1c1cccnc1
inactive: outcome [2] | outcome [3] | Potency [6] | Potency [4] | Potency [5]

CCN(Cc1ccncc1)C(=O)C(CO)c1ccccc1 (stereo unspecified)
inactive: outcome [2] | outcome [3] | Potency [4] | Potency [5]

Nc1ncn([C@@H]2O[C@H](CO)[C@@H](O)[C@H]2O)c(=O)n1
inactive: outcome [2] | outcome [3] | Potency [4] | outcome [9]
active: Potency [7] 16.6 µM | IC50 (viability decrease) [8] 2.35 µM | Potency [5] 8.2 µM

Cc1ccc(Cl)c(Nc2ccccc2C(=O)O)c1Cl
inactive: outcome [2] | outcome [3] | Potency [6] | Potency [4] | Potency [5]

O=C(O)CN(CCN(CC(=O)O)CC(=O)O)CCN(CC(=O)O)CC(=O)O
inactive: outcome [2] | outcome [3] | Potency [6] | Potency [4] | Potency [5]
